Among the data in PubChem BioAssay are z-score and composite z-score values, retold here.

A short description of test [1]: optical density shifts of acrAB sulA E. coli – strain DRC41, OD650, 48 h, E. coli filamentation inducer project, primary screen (AID 1152).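 Further: E. coli MC1000 strain DRC41 lacking acrAB efflux pump and sulA.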 As to conditions: higher = more signal, called active from +8 up or from −8 down.
The nature of test [2]: probe aLefty1 binding on compound microarray – biochemical, small-molecule microarray, 635/667 nm fluorescence, primary screen (AID 1153).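 Further: score merges spot fluorescence with signal-to-noise ratio from the scanned slide images.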 As to conditions: higher = more signal.
A short description of test [3]: plasmodial surface anion channel blockers, osmotic lysis – cell-based, P. falciparum Indochina, OD700, 1 h, primary screen (AID 1154). As to conditions: P. falciparum Indochina infected RBC osmotic lysis, higher = more signal, called active from +8 up or from −8 down.
Test [4] in a line: plasmodial surface anion channel blockers, osmotic lysis – cell-based, P. falciparum Indochina, OD700, 2 h, primary screen (AID 1155).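 Further: lysis reports solute entry through the parasite surface anion channel PSAC.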 As to conditions: P. falciparum Indochina infected erythrocytes, higher = more signal, called active from +8 up or from −8 down.
Test [5] can be described thus: changes in parasitized red cell lysis, either direction – P. falciparum Indochina, OD700, 3 h, PSAC antagonist project, primary screen (AID 1156). As to conditions: P. falciparum-infected erythrocytes, osmotic lysis, higher = more signal, called active from +8 up or from −8 down.
Test [6] can be described thus: plasmodial surface anion channel blockers, osmotic lysis – cell-based, P. falciparum Indochina, OD700, 18 h, primary screen (AID 1157). As to conditions: P. falciparum Indochina infected erythrocytes, osmotic lysis OD700, 18 h; higher = more signal, called active from +8 up or from −8 down.
Test [7] can be described thus: S6 kinase pathway phospho-S6 level changes – cell-based, A549, cytoblot, luminescence, serum-stimulated, primary screen (AID 1158).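 Further: serum-stimulated A549 lung adenocarcinoma cells; signal is phosphorylated S6 detected by cytoblot immunostaining with HRP secondary.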 As to conditions: 5 h, higher = more signal.
The target of test [8] is NADPH oxidase 2 (Homo sapiens) (UniProt P04839). As to the kind of experiment: compounds shifting NOX2 Amplex Red fluorescence – cell-based, HEK293-NOX2, PMA-stimulated, NOX inhibitor project, primary screen (AID 1159). Further: test concentration not given here. As to conditions: 45 min, higher = more signal, called active from +8 up or from −8 down.
Test [9] has as its target NADPH oxidase 4 (Homo sapiens) (UniProt Q9NPH5). As to the kind of experiment: compounds shifting NOX4 Amplex Red fluorescence – cell-based, HEK293-NOX4, tetracycline-induced, NOX inhibitor project, primary screen (AID 1160). As to conditions: HEK293-NOX4, Amplex Red H2O2 fluorescence, 45 min; higher = more signal, called active from +8 up or from −8 down.
Test [10] deals with NADPH oxidase 5 (Homo sapiens) (UniProt Q96PH1). Kind of test: compounds shifting NOX5 Amplex Red fluorescence – cell-based, HEK293-NOX5, NOX inhibitor project, primary screen (AID 1161). As to conditions: HEK293-NOX5, ionomycin, 45 min, higher = more signal.
Test [11] is described as follows: compound effects on lung adenocarcinoma cell viability – A549, calcein-AM fluorescence, 48 h, basal, profiling panel (AID 1162). Further: test concentration not given here. As to conditions: higher = more signal.
Test [12] in a line: compound effects on differentiated 3T3-L1 adipocyte viability – cell-based, 3T3-L1 adipocytes, calcein-AM fluorescence, 48 h, basal, profiling panel (AID 1163). Further: test concentration not given here. As to conditions: 3T3-L1 adipocytes viability, higher = more signal.
A short description of test [13]: compound effects on hepatocellular carcinoma cell viability – HepG2, calcein-AM fluorescence, 48 h, basal, profiling panel (AID 1164). Further: test concentration not given here. As to conditions: higher = more signal.
Test [14] is described as follows: compound effects on multiple myeloma cell viability – MM1S, calcein-AM fluorescence, 48 h, basal, profiling panel (AID 1165). Further: test concentration not given here. As to conditions: higher = more signal.
A short description of test [15]: calcein-AM signal in unstimulated myeloma cells – cell-based, calcein-AM fluorescence, 48 h, PK04 Diversity Set, profiling panel (AID 1166).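 Further: cells grown under basal conditions without added stimulus; test concentration not given here.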 As to conditions: RPMI8226 myeloma viability, higher = more signal.
Test [16] in a line: JC-1 mitochondrial signal, unstimulated HepG2 cells – cell-based, JC-1 fluorescence, 24 h, 100 nL compound, profiling panel (AID 1167). Further: test concentration not given here. As to conditions: HepG2 mitochondrial potential, higher = more signal.
Test [17] is described as follows: JC-1 mitochondrial signal, unstimulated adipocytes – cell-based, JC-1 fluorescence, 3T3-L1 adipocytes, 24 h, 100 nL compound, profiling panel (AID 1168). Further: test concentration not given here. As to conditions: JC-1 mitochondrial fluorescence, higher = more signal, called active from +8 up or from −8 down.
Test [18] is described as follows: JC-1 mitochondrial signal, unstimulated myeloma cells – cell-based, JC-1 fluorescence, RPMI8226, 24 h, 100 nL compound, profiling panel (AID 1169). Further: test concentration not given here. As to conditions: JC-1 mitochondrial potential fluorescence, higher = more signal.
Test [19] is described as follows: JC-1 mitochondrial signal, unstimulated MM1S myeloma – cell-based, JC-1 fluorescence, 24 h, 100 nL compound, profiling panel (AID 1170). Further: test concentration not given here. As to conditions: MM1S mitochondrial potential, higher = more signal.
Test [20] can be described thus: resazurin metabolic signal in A549 cells – cell-based, resazurin fluorescence, 24 h, PK04 Diversity Set, profiling panel (AID 1171). Further: test concentration not given here. As to conditions: A549 viability, higher = more signal, called active from +8 up or from −8 down. (Resazurin is reduced to fluorescent resorufin, in cell work by metabolically active cells.)

SMILES strings stand for the structures. Activity calls are given as the source filed them.

NADPH oxidase 4 (Homo sapiens), sequence (Q9NPH5 whole entry, looked up): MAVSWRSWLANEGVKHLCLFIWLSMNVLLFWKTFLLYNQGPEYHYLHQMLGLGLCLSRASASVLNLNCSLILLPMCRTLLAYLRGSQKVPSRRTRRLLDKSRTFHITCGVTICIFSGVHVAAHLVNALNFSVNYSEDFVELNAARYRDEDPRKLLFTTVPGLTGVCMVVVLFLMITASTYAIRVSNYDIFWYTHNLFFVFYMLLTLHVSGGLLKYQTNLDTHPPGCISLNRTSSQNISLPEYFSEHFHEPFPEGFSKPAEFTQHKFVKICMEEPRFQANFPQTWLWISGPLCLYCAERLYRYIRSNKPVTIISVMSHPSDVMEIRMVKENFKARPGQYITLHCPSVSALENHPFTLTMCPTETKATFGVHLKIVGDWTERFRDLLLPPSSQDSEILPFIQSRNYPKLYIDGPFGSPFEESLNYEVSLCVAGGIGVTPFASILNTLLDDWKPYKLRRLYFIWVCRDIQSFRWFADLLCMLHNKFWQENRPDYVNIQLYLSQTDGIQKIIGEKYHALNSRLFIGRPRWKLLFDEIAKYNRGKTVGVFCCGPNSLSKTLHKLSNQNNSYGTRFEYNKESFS
NADPH oxidase 2 (Homo sapiens), sequence (P04839 whole entry, looked up): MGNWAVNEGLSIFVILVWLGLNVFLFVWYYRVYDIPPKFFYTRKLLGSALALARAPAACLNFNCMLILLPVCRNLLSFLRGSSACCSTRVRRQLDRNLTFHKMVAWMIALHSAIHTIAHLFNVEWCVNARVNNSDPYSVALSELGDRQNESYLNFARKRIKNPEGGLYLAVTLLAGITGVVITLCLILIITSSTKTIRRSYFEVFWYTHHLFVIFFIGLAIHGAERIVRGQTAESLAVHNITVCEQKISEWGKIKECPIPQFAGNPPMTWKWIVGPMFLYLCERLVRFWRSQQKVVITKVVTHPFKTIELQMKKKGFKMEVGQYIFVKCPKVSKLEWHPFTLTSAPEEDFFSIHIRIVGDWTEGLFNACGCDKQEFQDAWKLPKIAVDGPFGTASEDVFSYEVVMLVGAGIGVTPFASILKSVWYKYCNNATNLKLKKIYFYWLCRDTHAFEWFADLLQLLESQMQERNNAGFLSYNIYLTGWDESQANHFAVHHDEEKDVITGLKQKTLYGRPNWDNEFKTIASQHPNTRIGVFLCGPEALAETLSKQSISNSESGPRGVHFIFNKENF
NADPH oxidase 5 (Homo sapiens), sequence (Q96PH1 whole entry, looked up): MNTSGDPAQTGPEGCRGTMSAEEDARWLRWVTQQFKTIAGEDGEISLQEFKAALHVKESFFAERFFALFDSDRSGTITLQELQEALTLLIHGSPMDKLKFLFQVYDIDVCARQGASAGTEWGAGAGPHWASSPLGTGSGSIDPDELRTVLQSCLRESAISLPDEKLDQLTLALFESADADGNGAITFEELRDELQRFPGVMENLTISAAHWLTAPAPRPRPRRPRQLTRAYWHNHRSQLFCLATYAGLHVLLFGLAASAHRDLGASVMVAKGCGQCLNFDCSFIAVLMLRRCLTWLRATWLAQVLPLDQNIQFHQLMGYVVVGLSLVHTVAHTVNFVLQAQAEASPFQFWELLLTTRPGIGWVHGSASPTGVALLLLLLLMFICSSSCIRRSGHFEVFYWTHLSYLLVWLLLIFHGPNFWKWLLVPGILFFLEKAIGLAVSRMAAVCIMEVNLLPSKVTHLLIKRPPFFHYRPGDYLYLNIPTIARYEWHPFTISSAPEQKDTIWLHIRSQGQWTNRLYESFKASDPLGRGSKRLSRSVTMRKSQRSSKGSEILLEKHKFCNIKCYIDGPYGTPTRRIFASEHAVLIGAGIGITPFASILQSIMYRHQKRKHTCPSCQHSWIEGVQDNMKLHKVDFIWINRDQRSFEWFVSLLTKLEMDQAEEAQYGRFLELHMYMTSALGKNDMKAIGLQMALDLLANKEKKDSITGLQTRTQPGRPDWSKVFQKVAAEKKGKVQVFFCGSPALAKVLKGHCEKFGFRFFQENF

`CON=CC[C@@H]1C=C[C@H](OC(C)=O)[C@@H](COC(C)=O)O1`: the z-score in test [1] is -2.1 (inactive); in [3], 0.0262 (inactive); in test [4] it was 0.0956 (inactive); in test [5], -0.833 (inactive); in test [6], 0.245 (inactive); in test [7], -0.841. In addition, the z-score in test [8] was 0.0851 (inactive); in [9], -0.0561 (inactive); in test [10] it was -0.107; in test [11], 0.779; in [12] it was -0.221; in test [13], -0.0589. Also, the z-score in [14] was -1.09; in [15], -0.0741; in [16] it was 0.308; in test [17], -0.835 (inactive); in test [18], -0.589; in [19], -0.0369. Moreover, the z-score in [20] was -0.357 (inactive). Moreover, in test [2], the composite z-score was 0.171.
On to `COC(=O)CC=C[C@@H](C)[C@@H](C=NO[C@@H](C)c1cn([C@H](CO)Cc2ccccc2)nn1)OC`, for which the z-score in test [1] is -0.64 (inactive); in test [3], -0.762 (inactive); in [4], -1.66 (inactive); in test [5] it was -0.726 (inactive); in test [6], -1.8 (inactive); in [7], 1.32. Besides, the z-score in test [8] was -0.374 (inactive); in test [9], 0.173 (inactive); in test [10], 0.874; in test [11], 0.52; in [12], 1.03; in test [13], 0.656. The z-score in [14] is 0.354; in test [15], -0.609; in [16], 0.341; in test [17], 1.08 (inactive); in test [18], 0.0532; in test [19] it was 0.723. The z-score in test [20] is -0.493 (inactive). In test [2], this molecule returned a composite z-score of -0.275.
Regarding `COC(=O)CC=C[C@@H](C)[C@@H](C=NO[C@H](C)c1cn([C@H](CO)Cc2ccccc2)nn1)NS(=O)(=O)c1ccc(C)cc1`, the z-score is -0.0528 (inactive) in [1]; 2.17 (inactive) in [3]; 0.674 (inactive) in test [4]; 0.605 (inactive) in test [5]; 0.22 (inactive) in test [6]; -1.07 in test [7]. Moreover, the z-score was 0.679 (inactive) in test [8]; 0.685 (inactive) in [9]; -0.0369 in test [10]; -0.775 in test [11]; -0.0125 in [12]; -0.647 in test [13]. The z-score was -0.0023 in [14]; -0.254 in [15]; -0.416 in test [16]; -2.46 (inactive) in [17]; 0.696 in [18]; 0.571 in test [19]. In [20], the z-score is -0.102 (inactive). Further, the composite z-score in test [2] was determined as 0.173.
Consider `CCOC(=O)[C@H](Cc1ccccc1)NC(=O)CCC1CC(OC(=O)NCCc2ccc(F)cc2)CC2(CCCC(COC(=O)NCCc3ccc(Cl)cc3)O2)O1` (stereo not given in full), for which the z-score in test [1] is 0.0991 (inactive); in test [3], 1.13 (inactive); in test [4] it was -0.525 (inactive); in test [5], 0.056 (inactive); in test [6], 0.126 (inactive); in test [7], 0.406. Moreover, the z-score in test [8] is 0.526 (inactive); in [9] it was 0.311 (inactive); in test [10] it was 1.13; in test [11] it was -0.648; in test [12] it was -0.224; in test [13], -0.44. Besides, the z-score in [14] was -1.91; in test [15], -1.94; in test [16] it was -0.0496; in test [17] it was -0.305 (inactive); in [18] it was 0.158; in [19], -0.56. Further, the z-score in test [20] was 0.0031 (inactive). In addition, in [2], the composite z-score is -0.0244.
